Experimental data published in PubChem BioAssay AID1159580 (chemical genetic matrix, 2015).
Several values for one entry are separate records, joined by “and”; a condition that tells them apart may be missing. Equal entries are not always repeated. Out of some 5,500 compounds screened, about 2,000 (36%) were called active. Inconclusive results (about 18%) are left out. Cut-off read from the data, not from the text of the source: active = normalized growth mostly below about 0.91 (no sharp cut-off); inconclusive = no clear call, values can overlap the other calls; inactive = mostly above about 0.92. The list shows a part of the results.

Assay: chemical genetic growth profiling, strain panel (AID 1159580);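 note: tested at 20 µM; growth read once vehicle control cultures reached saturation at 30 °C; 1 = growth at the plate median or of vehicle wells; lower values mean less growth of the strain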
Conditions: S. cerevisiae deletion strains, growth OD

Measured: normalized growth

C[C@H]1[C@H](C)CC[C@]2(CO)CC[C@]3(C)C(=CCC4[C@@]5(C)CC[C@H](O)C(C)(C)C5CC[C@]43C)[C@H]12 (some centres not stated)
inactive: locus YAL021C, strain ccr4, stronger effect = lower value 1.02 | locus YAL026C, strain drs2, stronger effect = lower value 0.981 | locus YAL030W, strain snc1, stronger effect = lower value 0.997 | locus YBL061C, strain skt5, stronger effect = lower value 0.994 | locus YBR009C, strain hhf1, stronger effect = lower value 1.01 | locus YBR021W, strain FUR4, stronger effect = lower value 1.01 | locus YBR023C, strain chs3, stronger effect = lower value 0.995 | locus YBR171W, strain sec66, stronger effect = lower value 0.989 | locus YBR229C, strain ROT2, stronger effect = lower value 1.02 | locus YBR231C, strain swc5, stronger effect = lower value 0.996 | locus YBR279W, strain paf1, stronger effect = lower value 0.991 | locus YCL011C, strain gbp2, stronger effect = lower value 0.994 | locus YCL016C, strain dcc1, stronger effect = lower value 1.01 | locus YCL029C, strain bik1, stronger effect = lower value 1.06 | locus YCL061C, strain MRC1, stronger effect = lower value 1 | locus YCL069W, strain vba3, stronger effect = lower value 0.998 | locus YCR088W, strain abp1, stronger effect = lower value 0.995 | locus YDL005C, strain med2, stronger effect = lower value 0.986 | locus YDL035C, strain GPR1, stronger effect = lower value 0.994 | locus YDL040C, strain nat1, stronger effect = lower value 0.996 | locus YDL074C, strain BRE1, stronger effect = lower value 1.03 | locus YDL101C, strain DUN1, stronger effect = lower value 1.02 | locus YDL134C, strain PPH21, stronger effect = lower value 0.999 | locus YDL185W, strain tfp1, stronger effect = lower value 1.03 | locus YDL192W, strain arf1, stronger effect = lower value 1.04 | locus YDR001C, strain nth1, stronger effect = lower value 1 | locus YDR069C, strain doa4, stronger effect = lower value 0.988 | locus YDR101C, strain arx1, stronger effect = lower value 1.01 | locus YDR137W, strain rgp1, stronger effect = lower value 0.996 | locus YDR159W, strain sac3, stronger effect = lower value 1.01 | locus YDR162C, strain NBP2, stronger effect = lower value 1.01 | locus YDR195W, strain ref2 0.992 | locus YDR297W, strain sur2, stronger effect = lower value 1.01 | locus YDR318W, strain mcm21, stronger effect = lower value 1.02 | locus YDR334W, strain swr1, stronger effect = lower value 0.992 | locus YDR335W, strain msn5, stronger effect = lower value 0.999 | locus YDR388W, stronger effect = lower value 1.02 | locus YDR392W, strain spt3, stronger effect = lower value 1.03 | locus YDR502C, strain sam2, stronger effect = lower value 0.998 | locus YEL003W, strain gim4, stronger effect = lower value 1 | locus YEL037C, strain rad23, stronger effect = lower value 0.981 | locus YEL061C, strain CIN8 (second series), stronger effect = lower value 0.972 | locus YEL061C, strain CIN8, stronger effect = lower value 1.01 | locus YER015W, strain faa2, stronger effect = lower value 1 | locus YER016W, strain bim1, stronger effect = lower value 0.988 | locus YER110C, stronger effect = lower value 1.03 | locus YER111C, strain swi4, stronger effect = lower value 1.01 | locus YER155C, strain BEM2 (second series), stronger effect = lower value 0.995 | locus YER155C, strain BEM2, stronger effect = lower value 1.02 | locus YER167W, strain BCK2, stronger effect = lower value 0.994 | locus YFR010W, strain ubp6, stronger effect = lower value 0.987 | locus YGL078C, strain dbp3, stronger effect = lower value 1.01 | locus YGL086W, strain mad1, stronger effect = lower value 1.01 | locus YGL167C, strain pmr1, stronger effect = lower value 0.996 | locus YGL173C, strain kem1, stronger effect = lower value 1 | locus YGL227W, strain vid30, stronger effect = lower value 0.999 | locus YGL240W, strain doc1, stronger effect = lower value 0.975 | locus YGL248W, strain PDE1, stronger effect = lower value 1.01 | locus YGL253W, strain hxk2, stronger effect = lower value 0.995 | locus YGR135W, strain pre9, stronger effect = lower value 1.01 | locus YGR252W, strain gcn5, stronger effect = lower value 1.02 | locus YHR013C, strain ard1, stronger effect = lower value 0.982 | locus YHR027C, strain rpn1, stronger effect = lower value 1 | locus YHR030C, strain SLT2, stronger effect = lower value 1.01 and 1.03 | locus YHR079C, strain IRE1 (second series), stronger effect = lower value 1.02 | locus YHR079C, strain IRE1, stronger effect = lower value 1.04 | locus YHR094C, strain hxt1, stronger effect = lower value 1.03 | locus YHR129C, strain ARP1, stronger effect = lower value 1.02 | locus YHR142W, strain chs7, stronger effect = lower value 1.01 | locus YHR200W, strain rpn10, stronger effect = lower value 1.01 | locus YIL066C, strain RNR3, stronger effect = lower value 1.01 | locus YIL073C, strain SPO22, stronger effect = lower value 1.05 | locus YIL125W, strain kgd1, stronger effect = lower value 1.03 | locus YIR030C, strain dcg1, stronger effect = lower value 1.02 | locus YJL092W, strain hpr5, stronger effect = lower value 0.995 | locus YJL095W, strain BCK1 (second series), stronger effect = lower value 1.01 | locus YJL095W, strain BCK1, stronger effect = lower value 1.02 and 0.984 | locus YJL115W, strain asf1, stronger effect = lower value 0.991 | locus YJL129C, strain trk1, stronger effect = lower value 1 | locus YJL134W, strain LCB3, stronger effect = lower value 1.01 | locus YJL154C, strain vps35, stronger effect = lower value 0.986 | locus YJL164C, strain tpk1, stronger effect = lower value 1.01 | locus YJL166W, strain qcr8, stronger effect = lower value 0.994 | locus YJL168C, strain set2, stronger effect = lower value 1.02 | locus YJL187C, strain SWE1 (second series), stronger effect = lower value 1.02 | locus YJR043C, strain POL32, stronger effect = lower value 1 | locus YJR066W, strain TOR1, stronger effect = lower value 0.997
